This is one part of the list. Values without a mark were called inactive. Active and inactive are the calls of the source.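 The calls were made as follows: active = superoxide signal below 65% of the plate average of sample wells; inactive = the rest.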
Experiment: superoxide lowering in aged yeast cells, confirmation, cherry picked compounds (AID 434994);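 also: cells aged with compound for 7 days at 30 degrees C before staining; 100% equals mean DHE fluorescence of all compound wells on the plate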
Details: S. cerevisiae aging, superoxide DHE fluorescence; at 10 µM; active compounds read low
`CC(C)(C)NC(=O)COc1ccc(CNc2ccc3[nH]c(=O)[nH]c3c2)cc1` showed a superoxide response (% of plate) of 96.2%.
Work on `CSc1ncc(Cl)c(C(=O)Nc2cc(C)ccc2C)n1` yielded a superoxide response (% of plate) of 95.3%.
Work on `Cc1ccc(-c2nnc(Nc3ccc(C(=O)N(C)C)cc3)c3ccccc23)cc1S(N)(=O)=O` yielded a superoxide response (% of plate) of 107%.
With `O=C(O)C1CCCN1S(=O)(=O)c1ccc(Br)cc1` (configuration not stated) the superoxide response (% of plate) was 105%.
In the case of `NC(=S)Nc1c(Cl)cccc1Cl`, the superoxide response (% of plate) is reported as 109%.
In the case of `Cn1c(Nc2ccccc2)cc(=O)n(C)c1=O`, the superoxide response (% of plate) is reported as 100%.
`CNC(=O)c1cccc2nc3ccccc3nc12` gave a superoxide response (% of plate) of 79.8%.
Work on `COc1cc(NC(=O)CSc2ccc(-c3cccnc3)nn2)cc(OC)c1` yielded a superoxide response (% of plate) of 123%.
`O=C(O)c1ccc(F)c(S(=O)(=O)Nc2ccccc2)c1` gave a superoxide response (% of plate) of 101%.
Compound `Cc1ccc2cccc(S(=O)(=O)N3CCN(c4ccccc4F)CC3)c2n1` has a superoxide response (% of plate) of 119%.
Compound `CSc1sc(C(=O)NNC(=O)c2ccc(Cl)cc2)c2c1C=CCC2` has a superoxide response (% of plate) of 104%.
For `Cc1ccc(-c2nn(C(C)(C)C)c3ncnc(N)c23)cc1`, the superoxide response (% of plate) was 42.9% (active).
With `COC(=O)CNC(=O)c1ccc(OC2CCN(C(=O)C3CC3)CC2)cc1` the superoxide response (% of plate) was 103%.
In the case of `CCCC(C)C(=O)OCC(=O)Nc1c(Br)cc(C)cc1Br` (configuration not stated), the superoxide response (% of plate) is reported as 101%.
`O=C(CN1CCN(c2ccccn2)CC1)Nc1ccc(Br)cc1` showed a superoxide response (% of plate) of 111%.
In the case of `Cc1cc(C(F)F)n2nc(C(=O)Nc3ccc(S(=O)(=O)NC45CC6CC(CC(C6)C4)C5)cc3)nc2n1`, the superoxide response (% of plate) is reported as 111%.
Compound `CC(=O)NC1=NN(C(C)=O)C(C)(CCS(=O)(=O)c2ccc(Cl)c(Cl)c2)S1` (configuration not stated) has a superoxide response (% of plate) of 101%.
